Laboratory results taken from PubChem BioAssay AID651958 (The Scripps Research Institute Molecular Screening Center, 2012).
The whole screen tested about 370,000 compounds, of which about 2,000 (0.54%) were called active. The sample holds actives, similar compounds and a random draw of the others, so the mix is not that of the screen. Cut-off read from the data, not from the text of the source: active = inhibition above about 30%; inactive = the rest.

System: Crimean-Congo hemorrhagic fever virus L polyprotein viral ovarian tumor (vOTU) protease domain
Assay: CCHFV vOTU protease inhibitors, primary screen, biochemical, Pep-AMC substrate, fluorescence (AID 651958); note: 0% = vehicle wells with enzyme and 100% = no enzyme wells
Conditions: at 11.5 µM, stronger effect = higher value

Row | Compound | inhibition
1 | O=S(=O)(Nc1ccc(O)c2ccccc12)c1ccc(OC(F)(F)F)cc1 | 72.5% (active)
2 | CC1CCCCC12NC(=O)N(CC(=O)OCC(=O)NCc1ccc(F)cc1)C2=O (stereo not drawn) | 34.9% (active)
3 | CCN(CC)CCCC(C)n1c2nc(=O)[nH]c(=O)c-2nc2cc(Cl)ccc21 (stereo not drawn) | 95.2% (active)
4 | Cc1ccc(S(=O)(=O)N(c2cccc(C)c2)C2CCS(=O)(=O)C2)cc1 (stereo not drawn) | 4.15% (inactive)
5 | CCN(CC(=O)Nc1ccccc1C(F)(F)F)C(=O)CSCc1c(C)noc1C | -9.14% (inactive)
6 | O=S(=O)(Nc1ccc2[nH]ncc2c1)c1ccccc1Cl | -2.37% (inactive)
7 | COP(=O)(Sc1ccccc1)C(Cc1ccccc1)NC(=O)OCc1ccccc1 (stereo not drawn) | 3.36% (inactive)
8 | COCCNC(=O)c1onc(CSc2cccc(C)c2)c1C(=O)O | -0.14% (inactive)
9 | CC(C)CC1(C)NC(=O)N(CC(=O)Nc2ccc3c(c2)OCCO3)C1=O (stereo not drawn) | -6.35% (inactive)
10 | CCCS(=O)(=O)NC(=O)C1(C)CCN(C(=O)c2sccc2C)C1 (stereo not drawn) | 47.1% (active)
11 | Cc1ccc(NC(=O)c2nc[nH]c2C(=O)N[C@@H](CCCCNC(=O)OC(C)(C)C)C(=O)OC(C)(C)C)cc1 | 27.1% (inactive)
12 | Cc1ccc(C)c(NS(=O)(=O)c2ccc(OCC(=O)NCc3cccnc3)cc2)c1 | 7.43% (inactive)
13 | COc1ccc(CCC(C)N2CCc3ccccc3C2)cc1 (stereo not drawn) | 2.02% (inactive)
14 | CC1CCCN(c2ccc(C(=O)NCCc3ccccc3)cn2)C1 (stereo not drawn) | -7.43% (inactive)
15 | CCN(CC)c1ccc(NC(=O)CN2C(=O)NC3(CCc4ccccc43)C2=O)cc1 (stereo not drawn) | -2.95% (inactive)
16 | OCc1nc(CO)n(Cc2ccccc2)n1 | -7.04% (inactive)
17 | Cc1ccc(-n2c(SCC(=O)Nc3cccc4ccccc34)nnc2-c2ccccn2)cc1 | -2.55% (inactive)
18 | CCOC(=O)c1ccc(NC(=O)C2CC(=O)Nc3nc4ccccc4n32)cc1 (stereo not drawn) | 19.2% (inactive)
19 | CCN(CC)CCn1c(=S)[nH]c2ncccc2c1=O | 3.47% (inactive)
20 | CCCCOCCCNC(=O)C[C@@H]1C[C@@]2(C(=O)OCC)CCCC=C2N(CCC2=CCCCC2)C1=O | 15.7% (inactive)
21 | Cc1nnc(SC(C)C(=O)Nc2ccc(S(=O)(=O)NC3CCCCC3)cc2)s1 (stereo not drawn) | 31.6% (active)
22 | Cc1ccc2c(c1)C(c1ccccc1)N(C(=O)c1ccc(S(=O)(=O)N3CCOCC3)cc1)CC(=O)N2 (stereo not drawn) | -6.16% (inactive)

Row | Compound | inhibition
23 | CCNC(=S)N1CCN(S(=O)(=O)c2ccc(Cl)s2)CC1 | 11.2% (inactive)
24 | CC(=O)Nc1ccc(C(=O)NNC(=O)CCCCC(=O)NNC(=O)c2ccc(NC(C)=O)cc2)cc1 | 2.99% (inactive)
25 | CC1CCCN(S(=O)(=O)c2ccc(N(C(=O)c3cnccn3)C(C(=O)NC3CCCCC3)c3cccs3)cc2)C1 (stereo not drawn) | 3.18% (inactive)
26 | COc1cc(NC(=O)COC(=O)c2ccc([N+](=O)[O-])s2)cc(OC)c1OC | 113% (active)
27 | O=C(Nc1cc(S(=O)(=O)N2CCOCC2)ccc1N1CCOCC1)c1c(F)cccc1Cl | 8.3% (inactive)
28 | Cc1ccc(S(=O)(=O)N2[C@@H](c3ccc(Br)cc3)C(C(=O)O)=C[C@H]2CC2CCCC2)cc1 | 34.2% (active)
29 | CCc1cc(C(=O)N(CC)CC(=O)Nc2c(F)cccc2F)sc1C | 19.1% (inactive)
30 | O=C(CCS(=O)(=O)c1ccccc1)Nc1ccc(Cl)c(Cl)c1 | 13.1% (inactive)
31 | O=C(Nc1ccc(S(=O)(=O)NCC2CCCO2)cc1)c1ccc(F)cc1 (stereo not drawn) | 14% (inactive)
32 | S=C(NCCc1ccccc1)N1CCn2cccc2C1c1ccncc1 (stereo not drawn) | 20.5% (inactive)
33 | COCc1[nH][nH]c(=O)c1C=Nc1ccc(F)cc1F | 4.69% (inactive)
34 | Cc1cc(C)nc(-n2ncc3c2CC(c2ccc(C(C)C)cc2)CC3=O)n1 (stereo not drawn) | 2.76% (inactive)
35 | COC(=O)c1ccccc1N=Nc1c(C)[nH][nH]c1=O | -9.29% (inactive)
36 | O=C1NC(c2ccc(-c3ccccc3[N+](=O)[O-])o2)C(C(=O)c2ccc(Cl)cc2)C(O)(C(F)(F)F)N1 (stereo not drawn) | 38.5% (active)
37 | Cc1cc(C)cc(NC(=S)NCCCN2CCOCC2)c1 | 0.01% (inactive)
38 | CCCCCCCCNS(=O)(=O)/C=C/c1cc(C)ccc1CNC(=O)OC(C)(C)C | 29.5% (inactive)
39 | COc1cc(CN(C)Cc2nc3cc(C(F)(F)F)ccc3c(=O)[nH]2)ccc1OC(F)F | 14.7% (inactive)
40 | COc1cc(OC)cc(C(=O)NCCN2CCC3(CC2)C(=O)NCN3c2ccccc2)c1 | -10.2% (inactive)
41 | O=C(NC1=CC(=O)c2ccccc2C1=O)c1ccccc1 | 101% (active)
42 | CCCn1nc(Oc2nc(NC(C)C)nc(N(C)C)n2)ccc1=O | -1.37% (inactive)
43 | O=C(NC1CC1)C1=C[C@H](c2coc3ccccc3c2=O)C[C@H](OCCCCO)O1 | -2.05% (inactive)
44 | COc1ccc(C(CNC(=O)COc2ccccc2OC)N2CCCCC2)cc1 (stereo not drawn) | 0.37% (inactive)

Row | Compound | inhibition
45 | CCCn1c(=O)c2ccccc2n2c(SCC(=O)/C(C#N)=C(\C)N)nnc12 | -9.66% (inactive)
46 | Cc1ccc(O)c(NC(=O)c2cc(-c3ccco3)on2)c1 | -0.2% (inactive)
47 | Cc1cc(N2CCNC[C@@H]2C)ccc1N1CC[C@H](O)C1 | -1.97% (inactive)
48 | O=C(Cc1ccc(NC(=O)C2CCCN(C(=O)CCc3ccccc3)C2)cc1)Nc1ccc(C(=O)N2CCOCC2)cc1 (stereo not drawn) | 23.1% (inactive)
49 | CCOC(=O)c1c(C)[nH]c2c1-c1ccccc1C(=O)C2=O | 108% (active)
50 | Cn1c(=NC(=O)c2cnccn2)sc2ccccc21 | 36.4% (active)
51 | Cc1cc2nc(SCCN3CCOCC3)[nH]c2cc1C | 3.87% (inactive)
52 | CCOc1ccc(NC(=O)CCCCCN2C(=O)[C@@H]3Cc4ccccc4CN3C2=O)cc1 | 13.7% (inactive)
53 | COc1ccc2c(c1)C(C)=CC(C)(C)N2C(=O)CNCc1ccc2c(c1)OCO2 | -2.62% (inactive)
54 | COc1ccccc1NC1=NC(c2ccc(Cl)cc2)N=C(N)N1 (stereo not drawn) | 2.38% (inactive)
55 | Cc1cc(C)c(S(=O)(=O)NN=C2c3ccccc3[C@H]3Cc4csc[n+]4[C@@H]23)c(C)c1 | 82.8% (active)
56 | CC(=O)OCc1cc(=O)n(C)c(=O)n1C | -3.25% (inactive)
57 | CC(C)[C@H](NC(=O)N1c2ccccc2NC(=O)[C@@H]1C(C)C)C(=O)N[C@H](C(=O)O)c1ccccc1 | -2.64% (inactive)
58 | COC(=O)C1=CN(c2c(C)cc(C)cc2C)C(N)=C(C#N)C1c1cccc(F)c1 (stereo not drawn) | 4.61% (inactive)
59 | COc1cccc(CNC(=O)CCC2CCCN(C(=O)c3ccoc3C)C2)c1 (stereo not drawn) | -3.63% (inactive)
60 | CC(C)Oc1ccc(CN2CCC2(C)C(=O)NCc2ccc(C(F)(F)F)cc2)cc1 (stereo not drawn) | 35.6% (active)
61 | Cc1ccc(C2(C(F)(F)F)N=C3Sc4cc(C)cc(C)c4N3C(=O)N2)cc1 (stereo not drawn) | -15.2% (inactive)
62 | CCc1ccc(OC(C)C(=O)Nc2ccc(S(=O)(=O)Nc3cc(C)on3)cc2)cc1 (stereo not drawn) | 7.95% (inactive)
63 | CC(C)C[C@H](NC(=O)C1CCC(CNC(=O)[C@@H]2CCCN2C(=O)OC(C)(C)C)CC1)C(=O)O (stereo partly drawn) | -6.89% (inactive)
64 | CC(C)Cn1c(N)c(C(=O)NCc2cccs2)c2nc3ccccc3nc21 | 85.8% (active)
65 | CCOC1=C2CN(S(=O)(=O)c3ccc(C)cc3)[C@H](c3cccs3)C[C@H]2[C@H]2C(=O)N(c3ccccc3)C(=O)[C@H]2C1 | -5.03% (inactive)
66 | COc1ccc(CNCCCNCc2ccc(OC)c(OC)c2)cc1OC | 5.96% (inactive)

Row | Compound | inhibition
67 | COc1ccc(-c2cn(-c3ccc(C)cc3)c(=O)n2CC(=O)Nc2ccc(OC)c(OC)c2)cc1 | 15.2% (inactive)
68 | COC(=O)C1=C(c2cc3ccccc3s2)C[C@@H]2CC[C@H]1N2C(=O)NCCO | -0.84% (inactive)
69 | O=C1C(Cl)=C(Oc2ccccc2)C(=O)c2ccccc21 | 6.2% (inactive)
70 | CCc1ccc(/C=N/NC(=O)c2ccc(OC3CCCC3)cc2)s1 | 12.3% (inactive)
71 | CCN(N=Nc1nonc1OC)c1nonc1OC | -2.47% (inactive)
72 | Cc1ccc(NC(=O)COC(=O)C2C3CC4OC(=O)C2C4C3)cc1Cl (stereo not drawn) | 6.39% (inactive)
73 | CCc1nc2ccc(C(=O)Nc3ccc(OC)c(OC)c3)cn2c1N(C)C(=O)c1cccc(OC)c1 | 7.94% (inactive)
74 | CCC(C(=O)NCc1cccnc1)n1nc(C)c2sc3ccccc3c2c1=O (stereo not drawn) | -2% (inactive)
75 | CSCCC(NC(=O)COc1ccccc1)C(=O)N1CCN(c2cccc(C(F)(F)F)c2)CC1 (stereo not drawn) | 13.9% (inactive)
76 | FC(F)(F)c1cc(C(F)(F)F)c2ccc(N3CCN(c4ccccc4)CC3)nc2n1 | -0.35% (inactive)
77 | CN1CCN(c2ccncc2S(=O)(=O)N2CCCC2)CC1 | -8.15% (inactive)
78 | COc1ccccc1N(CC(=O)Nc1ccc(C)cc1Cl)S(=O)(=O)c1cccs1 | 1.37% (inactive)
79 | O=C(NCCc1ccc(Cl)cc1Cl)c1cc([N+](=O)[O-])c[nH]c1=O | 30.7% (active)
80 | NS(=O)(=O)c1ccc(CCNC(=O)c2ccc(Cl)cc2[N+](=O)[O-])cc1 | 2.43% (inactive)
81 | COc1cccc(NC(=O)CS(=O)(=O)c2cn(CC(=O)N3CCOCC3)c3ccccc23)c1 | 6.34% (inactive)
82 | CCN(CC)P(=O)(Oc1cccc(C)c1)N(CC)CC | 32.4% (active)
83 | C=CCSC1=C(C#N)C(c2cc(Br)c(O)c(OC)c2)CC(=O)N1 (stereo not drawn) | -4.94% (inactive)
84 | Cc1ccc(S(=O)(=O)N2CCOCC2)cc1C(=O)NC(=S)N(Cc1ccccc1)C(C)C | -6.59% (inactive)
85 | Cc1ccc(S(=O)(=O)N[C@H](CO)C(C)C)cc1 | 6.27% (inactive)
86 | Cc1ccc([C@H]2C[C@H](O)[C@@H](n3cc(COC(=O)c4ccccc4)nn3)CN2C(=O)C2CCCCC2)cc1 | 9.18% (inactive)
87 | Cc1cn(C)c(=O)n(C)c1=O | -10.2% (inactive)
88 | CCOc1cc(NC(=O)c2ccccc2C(=O)O)c(OCC)cc1NC(=O)c1ccccc1F | 35.5% (active)
